Experimental data: PubChem BioAssay (NCATS)
Values without a mark were called inactive. Inconclusive results are not listed. Entries that show only a call come without a potency. Calls of active or inactive are those of the source. Calls come from the whole dose curve; as a rule, active = well fitted curve in the direction sought with a large enough effect; inconclusive = small, poorly fitted or top-dose-only effect, or another doubt; inactive = no such curve, though single readings can be large; an effect the other way counts as inactive or inconclusive.

Legend:
[1] = Primary fluorescence-based thiol-reactive (MSTI) qHTS assay for identification of artifact compounds. (AID 1845221); note: nearly all actives have a fitted effect of over 65% in size; note: potency is the fitted concentration of half-maximal effect
Procedure, shortened: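 In PBS pH 7.4 with 2% DMSO, each compound met 4 uM MSTI for one hour at ambient temperature, shielded from light, before fluorescence detection.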

[2] = test system: Nanoluciferase (engineered Oplophorus gracilirostris luciferase); experiment: Primary Nanoluciferase (NLuc) qHTS assay for identification of artifact compounds. (AID 1845222); note: potency is the fitted concentration of half-maximal effect
Procedure, shortened: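 Diluted conditioned medium from NLuc-expressing S16 cells treated with compounds for 15 min at room temperature, then Nano-Glo substrate added; luminescence read after 5 min. Percent inhibition versus no-enzyme and DMSO controls fitted to 4-parameter Hill equation.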

[3] = Primary redox qHTS assay for identification of artifact compounds. (AID 1845223)
Procedure, shortened: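 Amplex Red (25 uM) and HRP (250 mU/mL) in HBSS, with compounds for 15 min, then 250 uM DTT for 30 min, room temperature, dark. Fluorescence 525/598 nm read; normalized to DMSO and 10 uM DA3003; Hill fit.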

[4] = Quantitative High-Throughput drug screen in 47 multiple myeloma cell lines against the NCATS MIPE library collection: Delta47_JCRB cell viability assay (AID 1918925; note: nearly all actives have a fitted effect of over 45% in size; note: potency is the fitted concentration of half-maximal effect)
Procedure, shortened: (§1)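 Approved and investigational drugs from MIPE 4.0 were added by pin tool to 500 cells per well. After 48 hours at 37C, ATP-based CellTiter-Glo luminescence indicated remaining viability.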

[5] = Quantitative High-Throughput drug screen in 47 multiple myeloma cell lines against the NCATS MIPE library collection: ARP1_JJKsccF8 cell viability assay (AID 1918928; note: nearly all actives have a fitted effect of over 40% in size; note: potency is the fitted concentration of half-maximal effect)
Procedure, shortened: (§2)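 Luminescence from CellTiter-Glo, taken after 5 min at room temperature, reports cellular ATP as viability. Cells (500 per well) had been treated 48 h at 37 °C with MIPE 4.0 compounds, scaled between DMSO and medium-only controls.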

[6] = Quantitative High-Throughput drug screen in 47 multiple myeloma cell lines against the NCATS MIPE library collection: KHM11_PLB cell viability assay (AID 1918962); note: nearly all actives have a fitted effect of over 35% in size; note: potency is the fitted concentration of half-maximal effect
Procedure, shortened: (§3)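 Inhibition of cell viability is measured here. Each line was plated at 500 cells per well, treated with MIPE 4.0 drugs, kept 48 hours at 37C, then assayed for ATP content by CellTiter-Glo luminescence.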

[7] = Quantitative High-Throughput drug screen in 47 multiple myeloma cell lines against the NCATS MIPE library collection: INA6_PLB cell viability assay (AID 1918965; note: nearly all actives have a fitted effect of over 55% in size; note: potency is the fitted concentration of half-maximal effect)
Procedure, shortened: (§4)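 qHTS of the MIPE 4.0 collection: 500 myeloma cells/well, 48 h drug exposure at 37C in 5% CO2, then CellTiter-Glo for 5 min at room temperature before luminescence reading.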

[8] = Quantitative High-Throughput drug screen in 47 multiple myeloma cell lines against the NCATS MIPE library collection: JJN3_DSMZ cell viability assay (AID 1918966; note: potency is the fitted concentration of half-maximal effect; nearly all actives have a fitted effect of over 50% in size)
Procedure, shortened: as §1

[9] = Quantitative High-Throughput drug screen in 47 multiple myeloma cell lines against the NCATS MIPE library collection: H1112_PLB cell viability assay (AID 1918967; note: nearly all actives have a fitted effect of over 30% in size; note: potency is the fitted concentration of half-maximal effect)
Procedure, shortened: as §1

[10] = Quantitative High-Throughput drug screen in 47 multiple myeloma cell lines against the NCATS MIPE library collection: Karpas25_ECACC cell viability assay (AID 1918968; note: nearly all actives have a fitted effect of over 35% in size; note: potency is the fitted concentration of half-maximal effect)
Procedure, shortened: as §1

[11] = Quantitative High-Throughput drug screen in 47 multiple myeloma cell lines against the NCATS MIPE library collection: KMS27_JCRB cell viability assay (AID 1918970); settings: KMS27 myeloma cells, CellTiter-Glo ATP viability, 48 h; viability (% of DMSO): at 45.8 µM (top of the series); note: nearly all actives have a fitted effect of over 30% in size; note: potency is the fitted concentration of half-maximal effect
Procedure, shortened: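 CellTiter-Glo luminescence after 48 h drug exposure at 37 °C; 500 cells/well, 1536-well format, pin-tool compound addition; DMSO = 100%, media-only = 0% viability.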

[12] = Quantitative High-Throughput drug screen in 47 multiple myeloma cell lines against the NCATS MIPE library collection: Karpas620_DSMZ cell viability assay (AID 1918959); note: nearly all actives have a fitted effect of over 30% in size; note: potency is the fitted concentration of half-maximal effect
Procedure, shortened: as §3

[13] = Quantitative High-Throughput drug screen in 47 multiple myeloma cell lines against the NCATS MIPE library collection: KMM1_JCRB cell viability assay (AID 1918960); note: nearly all actives have a fitted effect of over 30% in size; note: potency is the fitted concentration of half-maximal effect
Procedure, shortened: as §2

[14] = Quantitative High-Throughput drug screen in 47 multiple myeloma cell lines against the NCATS MIPE library collection: JIM3_ECACC cell viability assay (AID 1918963; note: nearly all actives have a fitted effect of over 35% in size; note: potency is the fitted concentration of half-maximal effect)
Procedure, shortened: as §3

[15] = Quantitative High-Throughput drug screen in 47 multiple myeloma cell lines against the NCATS MIPE library collection: JIM1_ECACC cell viability assay (AID 1918964; note: potency is the fitted concentration of half-maximal effect)
Procedure, shortened: as §1

[16] = Quantitative High-Throughput drug screen in 47 multiple myeloma cell lines against the NCATS MIPE library collection: FR4_PLB cell viability assay (AID 1918924; note: nearly all actives have a fitted effect of over 35% in size)
Procedure, shortened: as §3

[17] = Quantitative High-Throughput drug screen in 47 multiple myeloma cell lines against the NCATS MIPE library collection: EJM_DSMZ cell viability assay (AID 1918926; note: nearly all actives have a fitted effect of over 30% in size; note: potency is the fitted concentration of half-maximal effect)
Procedure, shortened: as §1

[18] = Quantitative High-Throughput drug screen in 47 multiple myeloma cell lines against the NCATS MIPE library collection: AMO1_DSMZ cell viability assay (AID 1918927; note: nearly all actives have a fitted effect of over 30% in size; note: potency is the fitted concentration of half-maximal effect)
Procedure, shortened: as §1

[19] = Quantitative High-Throughput drug screen in 47 multiple myeloma cell lines against the NCATS MIPE library collection: ARD_JJKsccE7 cell viability assay (AID 1918929; note: potency is the fitted concentration of half-maximal effect)
Procedure, shortened: as §1

[20] = Quantitative High-Throughput drug screen in 47 multiple myeloma cell lines against the NCATS MIPE library collection: Karpas417_ECACC cell viability assay (AID 1918961); settings: Karpas417 myeloma viability, CellTiter-Glo ATP luminescence, 48 h; viability (% of DMSO): at 45.8 µM (top of the series); note: potency is the fitted concentration of half-maximal effect
Procedure, shortened: as §4

SMILES | Potency [1] | Potency [2] | outcome [3] | Potency [4] | Potency [5] | Potency [6] | Potency [7] | Potency [8] | Potency [9] | Potency [10] | Potency [11] | Potency [12] | Potency [13] | Potency [14] | Potency [15] | Potency [16] | Potency [17] | Potency [18] | Potency [19] | Potency [20]
CNC(=O)c1ccc2c(C(=Nc3cccc(CN(C)C)c3)c3ccccc3)c(O)[nH]c2c1 | inactive | inactive | inactive | 23.5 µM (active) | inactive | 1.32 µM (active) | 20.9 µM (active) | 2.64 µM (active) | 14.8 µM (active) | 13.2 µM (active) | 2.35 µM (active) |  |  |  |  |  |  |  |  | 
CCCCn1c(=O)n(Cc2ccccc2F)c(=O)c2[nH]c(Cc3ccc(NC(C)=O)cc3)nc21 | inactive | 13.5 µM (active) | inactive | inactive |  |  |  |  | inactive |  | inactive | inactive | inactive | 23.5 µM (active) | 0.0042 µM (active) |  |  |  |  | 
CCCCC(F)(F)[C@@]1(O)CC[C@H]2[C@H](CC(=O)[C@@H]2CCCCCCC(=O)O)O1 | inactive | inactive |  | inactive | inactive | inactive | inactive |  | inactive |  |  | inactive | inactive | inactive |  | inactive | inactive | inactive |  | 
c1cc(OCCN2CCCCC2)cc(-c2n[nH]c3ccc(-c4ncn[nH]4)cc23)c1 | inactive | inactive | inactive | 13.2 µM (active) |  | 14.8 µM (active) | 6.62 µM (active) | 11.8 µM (active) |  | 14.8 µM (active) | 18.7 µM (active) | inactive |  | 18.7 µM (active) |  |  | 33.2 µM (active) |  | 2.35 µM (active) | 
c1ccc(-c2oc3ncnc(NC[C@@H]4CCCO4)c3c2-c2ccccc2)cc1 | inactive | inactive | inactive |  |  |  | 16.6 µM (active) | 16.6 µM (active) | inactive |  | 4.69 µM (active) | 6.62 µM (active) | 3.32 µM (active) |  |  |  |  | inactive |  | 
CCn1c(-c2nonc2N)nc2cncc(CNC3CCNCC3)c21 | inactive | inactive | inactive |  | 10.5 µM (active) | 2.64 µM (active) | 5.9 µM (active) |  | 5.26 µM (active) | 8.33 µM (active) | 2.09 µM (active) |  |  | 2.96 µM (active) |  |  | inactive |  |  | 
COc1cc2ncnc(Nc3cc(Br)c(O)c(Br)c3)c2cc1OC | 6.7 µM (active) | inactive | inactive |  | 1.32 µM (active) |  | 0.148 µM (active) |  | 0.0418 µM (active) |  |  |  |  | 0.935 µM (active) |  |  | 0.003 µM (active) |  | 13.2 µM (active) | 
COc1nccc(-c2c(-c3ccc(F)cc3)ncn2C2CCC(O)CC2)n1 (configuration not stated) | inactive | inactive |  |  |  |  | 13.2 µM (active) |  |  |  |  | inactive | inactive | inactive |  | inactive |  |  | 0.0083 µM (active) | 4.69 µM (active)
O=C(CCCN1CCN(c2ccc(F)cc2)CC1)NC1c2ccccc2CSc2ccccc21 (configuration not stated) | inactive | inactive | inactive | 5.26 µM (active) | 3.72 µM (active) | 4.18 µM (active) | 4.69 µM (active) |  | 7.43 µM (active) | 3.32 µM (active) | 5.9 µM (active) | 6.62 µM (active) | 4.69 µM (active) |  |  |  |  | 6.62 µM (active) | 3.32 µM (active) | 8.33 µM (active)
CNC(=O)c1cc(Oc2ccc(NC(=O)Nc3ccc(Cl)c(C(F)(F)F)c3)c(F)c2)ccn1 | inactive | inactive | inactive |  | 23.5 µM (active) |  | 5.9 µM (active) |  |  | 2.64 µM (active) | 7.43 µM (active) | 10.5 µM (active) | 2.96 µM (active) | 3.32 µM (active) | 13.2 µM (active) |  |  | 5.9 µM (active) | 5.26 µM (active) | 4.69 µM (active)
CCNC(=O)c1noc(-c2cc(C(C)C)c(O)cc2O)c1-c1ccc(CN2CCOCC2)cc1 | inactive | inactive | inactive |  |  |  | 0.0833 µM (active) |  |  | 0.0332 µM (active) | inactive |  |  | 0.0743 µM (active) |  |  |  |  |  | 
CCN1C[C@H](C)n2c(c(O)c3c(=O)n(Cc4ccc(F)c(Cl)c4)nc(C(=O)NC)c32)C1=O | 29.9 µM (active) | inactive | inactive |  | inactive | inactive | inactive |  | inactive | inactive | inactive | 0.0066 µM (active) | inactive | inactive | inactive |  | inactive | inactive | inactive | 
Cc1ccc2c(c1)C(=O)[C@]1(O)CCN(c3ccccc3)C1=N2 | inactive | inactive | inactive | inactive |  | inactive |  |  |  |  |  | inactive | inactive |  | inactive |  |  |  | inactive | 
Cn1c(=O)c(-c2c(Cl)cccc2Cl)cc2cnc(Nc3cccc(C(=O)O)c3)nc21 | inactive | inactive | inactive | inactive |  |  |  | 4.18 µM (active) |  | inactive |  | 1.48 µM (active) | 0.209 µM (active) | inactive | 0.0264 µM (active) |  |  | 0.469 µM (active) | 0.469 µM (active) | 0.059 µM (active)
Cn1cnc(-c2cc3nccc(Oc4ccc(NC(=S)NC(=O)Cc5ccccc5)cc4F)c3s2)c1 | inactive | inactive | inactive |  |  |  | 6.62 µM (active) | 16.6 µM (active) |  |  | 23.5 µM (active) |  |  |  |  |  |  |  | 18.7 µM (active) | 
